Unmarked numbers belong to inactive results. How the calls were made is not given here.
Test system: Aerobactin synthetase IucA (Klebsiella pneumoniae hvKP1)
Experiment: Biochemical IucA enzyme inhibition primary screen of the Spectrum library (AID 1346200);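 further: 100% = wells without compound and 0% = wells lacking enzyme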
Conditions: malachite green pyrophosphate, A620, at 8 µM, stronger effect = lower value

Row | Structure (SMILES) | activity remaining [%]
1 | Cc1ncc(CO)c(CO)c1O | 102
2 | COc1ccc2c(c1)c(CC(=O)OCC(=O)O)c(C)n2C(=O)c1ccc(Cl)cc1 | 92.7
3 | CCOC(=O)NNc1nncc2ccccc12 | 118
4 | CCN1C[C@]2(OC(=O)c3ccccc3NC(C)=O)CCC(OC)[C@]34C1[C@H](CC23)[C@@]1(O)CC(OC)[C@H]2CC4C1(O)[C@H]2OC (stereo not given in full) | 95.9
5 | C[C@@H]1[C@H]2[C@H](O[C@@H]3O[C@H](CO)[C@@H](O)[C@H](O)[C@H]3O)OC=C(C(=O)O)[C@H]2C[C@@H]1O | 120
6 | CCCc1cc(=O)[nH]c(=S)[nH]1 | 120
7 | C[C@@H]1CC[C@@]23CCC4(C)[C@@](C=CC5[C@@]6(C)CC[C@H](O)C(C)(C)C6CC[C@]54C)(OC2=O)C3[C@H]1C (stereo not given in full) | 99.4
8 | C[N+](C)(C)CC(O)CC(=O)O (stereo not given) | 99.1
9 | CC(=O)N[C@@H](CCC(=O)O)C(=O)O | 92.3
10 | O=C(OC[C@H]1O[C@H](OC(=O)c2cc(O)c(O)c(OC(=O)c3cc(O)c(O)c(O)c3)c2)[C@H](OC(=O)c2cc(O)c(O)c(OC(=O)c3cc(O)c(O)c(O)c3)c2)[C@@H](OC(=O)c2cc(O)c(O)c(OC(=O)c3cc(O)c(O)c(O)c3)c2)[C@@H]1OC(=O)c1cc(O)c(O)c(OC(=O)c2cc(O)c(O)c(O)c2)c1)c1cc(O)c(O)c(OC(=O)c2cc(O)c(O)c(O)c2)c1 | 100
11 | COC(=O)[C@@]1(C)CCC[C@]2(C)c3ccc(O)c(C(C)C)c3CCC12 (stereo not given in full) | 121
12 | CC(=O)OCC(=O)[C@H]1CCC2C3CC=C4C[C@@H](O)CC[C@]4(C)C3CC[C@@]21C (stereo not given in full) | 92.3
13 | CCOC(=O)[C@H](CCc1ccccc1)N[C@@H](C)C(=O)N1[C@H](C(=O)O)C[C@@H]2CCC[C@@H]21 | 103
14 | COC(=O)C(C)c1ccc(C(=O)c2cccs2)cc1 (stereo not given) | 103
15 | O=c1cc(-c2ccccc2O)oc2cc(O)ccc12 | 100
16 | C/C1=C\CCC(=O)C2CC(C)(C)C2CC1 (stereo not given) | 105
17 | COc1cc2c(cc1OC)[C@@H]1C(=O)c3ccc4c(c3O[C@@H]1CO2)C=CC(C)(C)O4 | 118
18 | C[C@]12CCC3c4ccc(OS(=O)(=O)O)cc4CCC3C1CCC2=O (stereo not given in full) | 122
19 | Nc1ccc(N=Nc2ccccc2)c(N)n1 | 112
20 | C=CCCCCCCCCCCCC(O)CC(O)CO (stereo not given) (tested in a mixture with another compound) | 85.4

Row | Structure (SMILES) | activity remaining [%]
21 | Cc1noc(NS(=O)(=O)c2ccc(N)cc2)c1C | 117
22 | CC(C(=O)O)[C@H]1CCC2C3CC=C4C[C@@H](O)CC[C@]4(C)C3CC[C@@]21C (stereo not given in full) | 98.4
23 | COc1ccc2c(c1)OCC(Cc1ccc(OC)c(O)c1)C2=O (stereo not given) | 115
24 | CC(=O)[C@@]1(O)CCC2C3C[C@H](C)C4=CC(=O)C=CC4(C)[C@@]3(F)[C@@H](O)C[C@@]21C (stereo not given in full) | 114
25 | C[C@@H]1CC2C3CCC4=CC(=O)C=C[C@]4(C)[C@@]3(F)[C@@H](O)C[C@]2(C)[C@@]1(O)C(=O)COP(=O)(O)O (stereo not given in full) | 114
26 | CCCCC(CC)CN1CN(CC(CC)CCCC)CC(C)(N)C1 (stereo not given) | 89.7
27 | COc1c2ccoc2cc2oc(=O)ccc12 | 102
28 | CC(C)(Oc1ccc(CCNC(=O)c2ccc(Cl)cc2)cc1)C(=O)O | 96.6
29 | CN(C)CC[C@H](c1ccc(Cl)cc1)c1ccccn1 | 90.6
30 | COc1ccc2c(c1)O[C@H]1c3ccc(OC)cc3OC[C@@H]21 | 122
31 | CCCCCCCCCCCCCCCC(=O)OC/C=C(C)/C=C/C=C(C)/C=C/C1=C(C)CCCC1(C)C | 89
32 | NC(N)=Nc1nc(CSCC/C(N)=N\S(N)(=O)=O)cs1 | 113
33 | COC(=O)CC1C(C)(C)C(OC(C)=O)[C@@H]2[C@@H](OC(C)=O)[C@]34O[C@@]2(O)[C@]1(C)C3CC[C@]1(C)C4=CC(=O)O[C@H]1c1ccoc1 (stereo not given in full) | 124
34 | COC1=CC(=O)C(O)=C/C1=C\C=C\c1ccccc1 | 106
35 | Oc1ccc(Cl)c2cccnc12 | 121
36 | Cn1c([N+](=O)[O-])cnc1COC(N)=O | 104
37 | CC1=C(/C=C/C(C)=C/C=C/C(C)=C/C=C/C=C(C)/C=C/C=C(C)/C=C/C2=C(C)CCCC2(C)C)C(C)(C)CCC1 | 123
38 | NC(N)=N/N=C\c1c(Cl)cccc1Cl | 97
39 | Cc1c(Cl)cccc1Nc1ccccc1C(=O)O | 82.9
40 | COC1CC2CCC(C)C(O)(O2)C(=O)C(=O)N2CCCCC2C(=O)OC(C(C)CC2CCC(O)C(OC)C2)CC(=O)C(C)/C=C(\C)C(O)C(OC)C(=O)C(C)CC(C)/C=C/C=C/C=C/1C (stereo not given) | 107

Row | Structure (SMILES) | activity remaining [%]
41 | Cn1nnnc1SCC1=C(C(=O)O)N2C(=O)C(NC(=O)C(O)c3ccccc3)C2SC1 (stereo not given) | 121
42 | CC(C)NCC(O)COc1cccc2ccccc12 (stereo not given) | 105
43 | CC1(C)CC23C(=O)CCC(O)C2(C)CCC13 (stereo not given) | 113
44 | CC1=C2C(O)C(=O)OC3CC4C(C)(C)C(=O)C=C[C@]4(C)C(CC1)[C@]23C (stereo not given in full) | 109
45 | O=C(O)CCNC(=O)c1ccccc1 | 103
46 | COc1ccc2c(c1)O[C@@H]1COc3cc(OC)c(OC)cc3[C@@H]1C2=O | 111
47 | C[N+]1(C)C[C@H](O)[C@H](C(=O)[O-])C1 | 94.3
48 | NC[C@H]1O[C@H](O[C@H]2[C@H](O)[C@@H](O[C@H]3O[C@H](CO)[C@@H](O)[C@H](N)[C@H]3O)[C@H](N)C[C@@H]2N)[C@H](N)[C@@H](O)[C@@H]1O | 108
49 | NC(Cn1ccc(=O)c(O)c1)C(=O)O (stereo not given) | 118
50 | COC1=CC(C)[C@@H]2C[C@H]3OC(=O)C[C@H]4C(C)=C(OC)C(=O)C([C@@]34C)[C@@]2(C)C1=O (stereo not given in full) | 97.8
51 | O=C(/C=C/c1ccc(O)cc1)c1ccccc1O | 109
52 | C[C@H]1[C@H](C)CC[C@]2(C(=O)O)CC[C@]3(C)C(=CCC4[C@@]5(C)C[C@@H](O)[C@H](O)[C@@](C)(CO)C5CC[C@]43C)[C@H]12 (stereo not given in full) | 102
53 | C=C1C2CC[C@@]3(C)[C@H](c4ccoc4)OC(=O)C[C@]13O[C@H]1CC(=O)C(C)(C)C(CC(=O)OC)C21C (stereo not given in full) | 124
54 | Cc1cc(C)cc(OCC2CNC(=O)O2)c1 (stereo not given) | 113
55 | COc1cc(O)cc(/C=C/c2ccccc2)c1 | 104
56 | COc1cc(NS(=O)(=O)c2ccc(N)cc2)nc(OC)n1 | 90.2
57 | CC(=O)O[C@]1(C(C)=O)CCC2C3C=C(C)C4=CC(=O)CCC4(C)C3CCC21C (stereo not given in full) | 98
58 | CC[C@@]1(O)C(=O)OCc2c1cc1n(c2=O)Cc2cc3cc(O)ccc3nc2-1 | 117
59 | CC[C@H]1OC(=O)[C@H](C)[C@@H](O[C@H]2C[C@@](C)(OC)[C@@H](O)[C@H](C)O2)[C@H](C)[C@@H](O[C@@H]2O[C@H](C)C[C@H](N(C)C)[C@H]2O)[C@](C)(O)C[C@@H](C)CN(C)[C@H](C)[C@@H](O)[C@]1(C)O | 104
60 | C[C@]12C=CC(=O)C=C1CCC1C2[C@@H](O)C[C@@]2(C)C1CC[C@]2(O)C(=O)COC(=O)CCC(=O)O (stereo not given in full) | 111

From PubChem BioAssay
